# Results from the supplement of paper PMC12282887.
# ± gives the standard deviation of the averaged measurements.
# Legend:
# Experiment in all cases: promoter activity interaction Z-score (Lux/OD deviation from empty-vector control); higher = stronger promoter induction by the compound
# [1] = test system: E. coli BW25113 acrABp lux reporter
# In short: (§1)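 Wild-type E. coli BW25113 and three single-gene deletion strains, each carrying a low-copy luxCDABE promoter reporter, were grown at 37°C in 40 µl LB Lennox per well of a 384-well plate. Every compound was applied at four 1:2 dilutions in biological duplicates, and OD600 and luminescence were read every 30 min for 12 h. Integration covered 0–8 h for wild type and 1–9 h for deletion strains, and wells under 10% of the median growth value were removed. Scores are Z-transformed residuals of growth-normalised luminescence fitted against a control.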
# [2] = test system: E. coli BW25113 marRABp lux reporter
# In short: as §1
# [3] = test system: E. coli BW25113 micFp lux reporter
# In short: as §1
# [4] = test system: E. coli BW25113 ompFp lux reporter
# In short: as §1
# [5] = test system: E. coli BW25113 robp lux reporter
# In short: as §1
# [6] = test system: E. coli BW25113 soxSp lux reporter
# In short: as §1
# [7] = test system: E. coli BW25113 tolCp lux reporter
# In short: as §1
# [8] = 0.13 µg/ml, genetic background: wild type
# [9] = 0.13 µg/ml, genetic background: ΔmarA
# [10] = 0.13 µg/ml, genetic background: Δrob
# [11] = 0.13 µg/ml, genetic background: ΔsoxS
# [12] = 0.26 µg/ml, genetic background: wild type
# [13] = 0.26 µg/ml, genetic background: ΔmarA
# [14] = 0.26 µg/ml, genetic background: Δrob
# [15] = 0.26 µg/ml, genetic background: ΔsoxS
# [16] = 0.52 µg/ml, genetic background: wild type
# [17] = 0.52 µg/ml, genetic background: ΔmarA
# [18] = 0.52 µg/ml, genetic background: Δrob
# [19] = 0.52 µg/ml, genetic background: ΔsoxS
# [20] = 9.8 µg/ml, genetic background: wild type
# [21] = 9.8 µg/ml, genetic background: ΔmarA
# [22] = 9.8 µg/ml, genetic background: Δrob
# [23] = 9.8 µg/ml, genetic background: ΔsoxS
# [24] = 19.5 µg/ml, genetic background: wild type
# [25] = 19.5 µg/ml, genetic background: ΔmarA
# [26] = 19.5 µg/ml, genetic background: Δrob
# [27] = 19.5 µg/ml, genetic background: ΔsoxS
# [28] = 39 µg/ml, genetic background: wild type
# [29] = 39 µg/ml, genetic background: ΔmarA
# [30] = 39 µg/ml, genetic background: Δrob
# [31] = 39 µg/ml, genetic background: ΔsoxS
smiles,measurement,setting,value
CNC(C)C1CCC(N)C(OC2C(N)CC(N)C(OC3OCC(C)(O)C(NC)C3O)C2O)O1 (centres undefined) [Gentamicin],promoter activity interaction Z-score,[1]; [8],-0.258 ± 0.098
same,promoter activity interaction Z-score,[1]; [9],0.731 ± 0.32
same,promoter activity interaction Z-score,[1]; [10],0.126 ± 0.055
same,promoter activity interaction Z-score,[1]; [11],0.158 ± 0.14
same,promoter activity interaction Z-score,[1]; [12],-0.117 ± 0.18
same,promoter activity interaction Z-score,[1]; [13],0.35 ± 0.15
same,promoter activity interaction Z-score,[1]; [14],0.483 ± 0.18
same,promoter activity interaction Z-score,[1]; [15],0.0843 ± 0.06
same,promoter activity interaction Z-score,[1]; [16],0.311 ± 0.023
same,promoter activity interaction Z-score,[1]; [17],0.396 ± 0.21
same,promoter activity interaction Z-score,[1]; [18],0.801 ± 0.45
same,promoter activity interaction Z-score,[1]; [19],0.744 ± 0.39
same,promoter activity interaction Z-score,[2]; [8],-0.229 ± 0.24
same,promoter activity interaction Z-score,[2]; [9],-0.193 ± 0.19
same,promoter activity interaction Z-score,[2]; [10],-0.0111 ± 0.062
same,promoter activity interaction Z-score,[2]; [11],0.027 ± 0.11
same,promoter activity interaction Z-score,[2]; [12],-0.22 ± 0.026
same,promoter activity interaction Z-score,[2]; [13],-0.108 ± 0.19
same,promoter activity interaction Z-score,[2]; [14],-0.0765 ± 0.087
same,promoter activity interaction Z-score,[2]; [15],0.17 ± 0.086
same,promoter activity interaction Z-score,[2]; [16],0.575 ± 0.65
same,promoter activity interaction Z-score,[2]; [17],0.543 ± 0.31
same,promoter activity interaction Z-score,[2]; [18],0.678 ± 1
same,promoter activity interaction Z-score,[2]; [19],0.166
same,promoter activity interaction Z-score,[3]; [8],-0.256 ± 0.0079
same,promoter activity interaction Z-score,[3]; [9],-0.00364 ± 0.024
same,promoter activity interaction Z-score,[3]; [10],-0.0412 ± 0.1
same,promoter activity interaction Z-score,[3]; [11],0.232 ± 0.23
same,promoter activity interaction Z-score,[3]; [12],-0.302 ± 0.26
same,promoter activity interaction Z-score,[3]; [13],0.035 ± 0.072
same,promoter activity interaction Z-score,[3]; [14],0.115 ± 0.15
same,promoter activity interaction Z-score,[3]; [15],0.509 ± 0.23
same,promoter activity interaction Z-score,[3]; [16],-0.614 ± 0.016
same,promoter activity interaction Z-score,[3]; [17],0.0535 ± 0.039
same,promoter activity interaction Z-score,[3]; [18],0.114 ± 0.013
same,promoter activity interaction Z-score,[3]; [19],0.235 ± 0.36
same,promoter activity interaction Z-score,[4]; [8],-0.504 ± 0.27
same,promoter activity interaction Z-score,[4]; [9],-0.192 ± 0.27
same,promoter activity interaction Z-score,[4]; [10],0.285 ± 0.14
same,promoter activity interaction Z-score,[4]; [11],0.28 ± 0.15
same,promoter activity interaction Z-score,[4]; [12],-1.09 ± 0.052
same,promoter activity interaction Z-score,[4]; [13],-0.0939 ± 0.49
same,promoter activity interaction Z-score,[4]; [14],-0.00259 ± 0.23
same,promoter activity interaction Z-score,[4]; [15],0.504 ± 0.56
same,promoter activity interaction Z-score,[4]; [16],-0.826
same,promoter activity interaction Z-score,[4]; [17],-0.127 ± 0.14
same,promoter activity interaction Z-score,[4]; [18],-0.414
same,promoter activity interaction Z-score,[4]; [19],0.191 ± 0.32
same,promoter activity interaction Z-score,[5]; [8],-0.805 ± 0.067
same,promoter activity interaction Z-score,[5]; [9],-0.513 ± 0.77
same,promoter activity interaction Z-score,[5]; [10],0.0663 ± 0.25
same,promoter activity interaction Z-score,[5]; [11],-0.014 ± 0.43
same,promoter activity interaction Z-score,[5]; [12],-0.862 ± 1.1
same,promoter activity interaction Z-score,[5]; [13],0.245 ± 0.6
same,promoter activity interaction Z-score,[5]; [14],-0.248 ± 0.75
same,promoter activity interaction Z-score,[5]; [15],0.869 ± 0.64
same,promoter activity interaction Z-score,[5]; [16],-1.31 ± 0.28
same,promoter activity interaction Z-score,[5]; [17],-0.148 ± 0.081
same,promoter activity interaction Z-score,[5]; [18],-1.14 ± 0.47
same,promoter activity interaction Z-score,[5]; [19],-0.192 ± 0.46
same,promoter activity interaction Z-score,[6]; [8],-0.176 ± 0.037
same,promoter activity interaction Z-score,[6]; [9],0.0574 ± 0.0087
same,promoter activity interaction Z-score,[6]; [10],0.128 ± 0.056
same,promoter activity interaction Z-score,[6]; [11],0.247 ± 0.13
same,promoter activity interaction Z-score,[6]; [12],-0.318 ± 0.11
same,promoter activity interaction Z-score,[6]; [13],-0.0384 ± 0.093
same,promoter activity interaction Z-score,[6]; [14],0.0805 ± 0.022
same,promoter activity interaction Z-score,[6]; [15],0.308 ± 0.14
same,promoter activity interaction Z-score,[6]; [16],-0.16 ± 0.27
same,promoter activity interaction Z-score,[6]; [17],-0.404 ± 0.039
same,promoter activity interaction Z-score,[6]; [18],-0.462 ± 0.067
same,promoter activity interaction Z-score,[6]; [19],0.162 ± 0.49
same,promoter activity interaction Z-score,[7]; [8],-0.827 ± 0.069
same,promoter activity interaction Z-score,[7]; [9],0.61 ± 0.68
same,promoter activity interaction Z-score,[7]; [10],-0.223 ± 0.083
same,promoter activity interaction Z-score,[7]; [11],0.974 ± 0.11
same,promoter activity interaction Z-score,[7]; [12],-0.519 ± 0.51
same,promoter activity interaction Z-score,[7]; [13],0.897 ± 0.19
same,promoter activity interaction Z-score,[7]; [14],0.252 ± 0.61
same,promoter activity interaction Z-score,[7]; [15],0.0714 ± 0.32
same,promoter activity interaction Z-score,[7]; [16],-0.626 ± 0.67
same,promoter activity interaction Z-score,[7]; [17],-0.251 ± 0.16
same,promoter activity interaction Z-score,[7]; [18],-0.791 ± 0.011
same,promoter activity interaction Z-score,[7]; [19],0.133 ± 0.12
c1ccc(-c2ccccn2)nc1 [2-2-Bipyridyl],promoter activity interaction Z-score,[1]; [20],-0.38 ± 0.11
same,promoter activity interaction Z-score,[1]; [21],-0.262 ± 0.49
same,promoter activity interaction Z-score,[1]; [22],-0.666 ± 0.24
same,promoter activity interaction Z-score,[1]; [23],-0.339 ± 0.48
same,promoter activity interaction Z-score,[1]; [24],-0.678 ± 0.23
same,promoter activity interaction Z-score,[1]; [25],0.0964 ± 1.5
same,promoter activity interaction Z-score,[1]; [26],-0.696 ± 0.048
same,promoter activity interaction Z-score,[1]; [27],-0.763 ± 0.36
same,promoter activity interaction Z-score,[1]; [28],-0.446 ± 0.45
same,promoter activity interaction Z-score,[1]; [29],1.4 ± 0.6
same,promoter activity interaction Z-score,[1]; [30],-0.276 ± 0.72
same,promoter activity interaction Z-score,[1]; [31],-0.305 ± 0.33
same,promoter activity interaction Z-score,[3]; [20],0.412 ± 0.33
same,promoter activity interaction Z-score,[3]; [21],0.243 ± 0.14
same,promoter activity interaction Z-score,[3]; [22],0.0359 ± 0.019
same,promoter activity interaction Z-score,[3]; [23],0.7191 ± 0.0054
same,promoter activity interaction Z-score,[3]; [24],1.15 ± 0.4
same,promoter activity interaction Z-score,[3]; [25],0.622 ± 0.29
same,promoter activity interaction Z-score,[3]; [26],0.498 ± 0.0061
same,promoter activity interaction Z-score,[3]; [27],3.01 ± 0.73
same,promoter activity interaction Z-score,[3]; [28],5.52 ± 0.58
same,promoter activity interaction Z-score,[3]; [29],0.943 ± 0.12
same,promoter activity interaction Z-score,[3]; [30],7.21 ± 1.5
same,promoter activity interaction Z-score,[3]; [31],9.5118 ± 0.00024
same,promoter activity interaction Z-score,[4]; [20],-0.0949 ± 0.034
same,promoter activity interaction Z-score,[4]; [21],-0.555 ± 0.58
same,promoter activity interaction Z-score,[4]; [22],-0.389 ± 0.39
same,promoter activity interaction Z-score,[4]; [23],-0.351 ± 0.17
same,promoter activity interaction Z-score,[4]; [24],-0.745 ± 0.54
same,promoter activity interaction Z-score,[4]; [25],-0.948 ± 0.58
same,promoter activity interaction Z-score,[4]; [26],-0.682 ± 0.16
same,promoter activity interaction Z-score,[4]; [27],-0.195 ± 0.78
same,promoter activity interaction Z-score,[4]; [28],-1.5 ± 0.86
same,promoter activity interaction Z-score,[4]; [29],-1.52 ± 0.45
same,promoter activity interaction Z-score,[4]; [30],-0.777 ± 0.2
same,promoter activity interaction Z-score,[4]; [31],0.325 ± 1.2
same,promoter activity interaction Z-score,[5]; [20],-0.0517 ± 0.47
same,promoter activity interaction Z-score,[5]; [21],0.352 ± 0.77
same,promoter activity interaction Z-score,[5]; [22],-0.375 ± 0.059
same,promoter activity interaction Z-score,[5]; [23],-0.326 ± 0.77
same,promoter activity interaction Z-score,[5]; [24],-0.772 ± 0.88
same,promoter activity interaction Z-score,[5]; [25],0.322 ± 0.12
same,promoter activity interaction Z-score,[5]; [26],-0.387 ± 0.49
same,promoter activity interaction Z-score,[5]; [27],-0.7 ± 0.084
same,promoter activity interaction Z-score,[5]; [28],-0.663 ± 1
same,promoter activity interaction Z-score,[5]; [29],0.193 ± 0.17
same,promoter activity interaction Z-score,[5]; [30],0.111 ± 0.013
same,promoter activity interaction Z-score,[5]; [31],1.63 ± 3.1
same,promoter activity interaction Z-score,[6]; [20],0.0863 ± 0.015
same,promoter activity interaction Z-score,[6]; [21],0.104 ± 0.016
same,promoter activity interaction Z-score,[6]; [22],-0.0121 ± 0.077
same,promoter activity interaction Z-score,[6]; [23],-0.208 ± 0.27
same,promoter activity interaction Z-score,[6]; [24],-0.706 ± 0.15
same,promoter activity interaction Z-score,[6]; [25],-0.407 ± 0.018
same,promoter activity interaction Z-score,[6]; [26],-0.63 ± 0.12
same,promoter activity interaction Z-score,[6]; [27],-0.64 ± 0.078
same,promoter activity interaction Z-score,[6]; [28],-1.84 ± 0.052
same,promoter activity interaction Z-score,[6]; [29],-1.08 ± 0.22
same,promoter activity interaction Z-score,[6]; [30],-1.495 ± 0.0068
same,promoter activity interaction Z-score,[6]; [31],-1.14 ± 0.73
